# Measured values from PubChem BioAssay AID2570 (National Center for Advancing Translational Sciences (NCATS), 2010).
# Records with an inconclusive call do not appear. A number with no mark means an inactive call. Calls follow the shape of the dose curve; as a rule, active = well fitted curve in the direction sought with a large enough effect; inconclusive = small, poorly fitted or top-dose-only effect, or another doubt; inactive = no such curve, though single readings can be large or run the other way.
# Target: Vasopressin V1b receptor (Homo sapiens) (UniProt P47901)
# Assay: Counterscreen Concentration-Response Assay for Antagonists of the Neuropeptide S Receptor: Vasopressin Receptor Calcium Signal Transduction
# Conditions: CHO-AVPR1B, vasopressin-stimulated calcium fluorescence, FDSS
# Description: NIH Chemical Genomics Center [NCGC] NIH Molecular Libraries Probe Production centers Network [MLPCN] MLPCN Grant: X01-DA026210-01 Assay Submitter (PI): Heilig, Markus Alexander NCGC Assay Overview: Neuropeptide S receptor (NPSR), previously known as GPR154, is a recently de-orphanized G protein coupled receptor. Its endogenous ligand is the 20 amino acids peptide Neuropeptide S (NPS). […] NPS and its receptor are found in various tissues. Specifically they are highly expressed in brain areas that have been implicated in modulation of arousal, stress and anxiety. […] This change in intracellular calcium can be detected using a calcium indicator dye on a calcium imaging plate reader system (FDSS). […]
# NCGC Assay Protocol Summary: A Chinese hamster ovary (CHO) cell line stably expressing human vasopressin receptor (AVPR1B) was maintained in F-12 Kaighn's media (Invitrogen, Carlsbad, CA, 21127) supplemented with 10 % FBS, 100 units/ml penicillin, 100 ug/ml streptomycin and 250 ug/ml geneticin at 37C, 5% CO2 in a humidified atmosphere. […] The assay was performed on a FDSS-7000 kinetic plate reader in 1536-well format. The maximums of kinetic fluorescence responses were converted into text files using the instrument's software data export utility. […] AC50 values were determined from concentration-response data modeled with the standard Hill equation. […]
# Sequence of Vasopressin V1b receptor (Homo sapiens) (P47901 whole entry, looked up): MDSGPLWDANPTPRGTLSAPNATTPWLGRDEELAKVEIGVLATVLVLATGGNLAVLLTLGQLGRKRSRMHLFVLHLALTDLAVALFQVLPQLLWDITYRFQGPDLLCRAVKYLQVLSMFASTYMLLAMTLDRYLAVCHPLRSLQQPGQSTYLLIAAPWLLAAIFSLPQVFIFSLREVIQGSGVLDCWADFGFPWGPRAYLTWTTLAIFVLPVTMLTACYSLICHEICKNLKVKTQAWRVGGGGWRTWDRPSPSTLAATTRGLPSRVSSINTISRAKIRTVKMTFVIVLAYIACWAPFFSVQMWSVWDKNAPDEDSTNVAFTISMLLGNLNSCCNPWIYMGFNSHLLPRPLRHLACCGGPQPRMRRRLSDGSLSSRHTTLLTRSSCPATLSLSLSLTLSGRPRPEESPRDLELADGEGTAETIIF
smiles,measurement,value
Cc1c(P(=S)(c2ccccc2)c2ccccc2)[n+]2ccccc2n1C,max response,7.72%
